About 79,000 compounds went through this panel and 15% of them were active in at least one assay; those are over-represented in the sample as a whole. Calls of active or inactive are those of the source. No stated cut-off is given here; in the data, active means growth inhibition above about 70%; inactive means the rest.

This test can be described thus: NCI Yeast Anticancer Drug Screen. Data for the mlh1 rad18 strain (AID 175). To be noted: S. cerevisiae mlh1 rad18 strain growth inhibition; at 50.0 µM; active compounds read high. In a few lines:
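Inhibition values reflect reduced growth of mutant yeast versus vehicle-treated controls following compound exposure; the mutations affect DNA damage repair.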
With `COC1OC(=O)c2ccccc21` (stereo not given), the growth inhibition was 12.8% (inactive).

`CC(C)c1ccc(CN)cc1`: the growth inhibition was -17.5% (inactive).

Regarding `Cc1cnc2cccc(C)c2c1Cl`, the growth inhibition is -3.3% (inactive).

For `COC(=O)C1=C(C(=O)OC)P2(C)(C)OC(c3ccccc3)CN2C1(c1ccccc1)c1ccccc1` (stereo not given), the growth inhibition was 40.9% (inactive).

As for `COC(=O)C1C(=C(c2ccccc2)c2ccccc2)C1c1ccccc1` (stereo not given), the growth inhibition was -8.7% (inactive).

Turning to `Nc1ccc(NC(=O)Nc2ccc(N)cc2)cc1`, the growth inhibition was 20.4% (inactive).

Regarding `CN(C)c1ccc(/C=N\NC(=S)NN2CCN(NC(=S)N/N=C\c3ccc(N(C)C)cc3)CC2)cc1`, the growth inhibition is 27.8% (inactive).

Regarding `O=C(NNC(=S)Nc1ccccc1)c1nsc2ccccc12`, the growth inhibition is 23.4% (inactive).

`COC(=O)c1ccc(/C=C2\Oc3ccccc3C2=O)cc1`: the growth inhibition is -44.5% (inactive).

As for `CCOc1ccc(N=Cc2c3ccccc3nc3ccccc23)cc1`, the growth inhibition was -9% (inactive).

Regarding `O=C(Nc1ccccc1F)c1c(O)nc2sccn2c1=O`, the growth inhibition was 34% (inactive).

In the case of `O=C(C=c1sc(=CC(=O)c2ccccc2)s1)c1ccccc1`, the growth inhibition is -35.6% (inactive).

As for `CC(=O)NC1CC(C)(C)NC(C)(C)C1`, the growth inhibition is -9.25% (inactive).

On to `COc1cc2c(c3c1CCC(C)(C)O3)Cc1c(cc(OC)c(OC)c1CCC(C)(C)O)O2`, for which the growth inhibition is 7.6% (inactive).

In the case of `CC1(C)C=C(C(=O)ON2C(=O)CCC2=O)C(C)(C)N1O`, the growth inhibition is -16.1% (inactive).

In the case of `CC12CCC(CC1C(=O)O)C2` (stereo not given), the growth inhibition was 15.3% (inactive).

On to `O=C(O)/C=C(\CC(=O)O)C(=O)O`, for which the growth inhibition is 1.15% (inactive).

`CC(=O)Nc1ccc(S(=O)(=O)Nc2cccc3ccccc23)cc1`: the growth inhibition was 21.6% (inactive).

Turning to `CO/C=C1/CCc2c(ccc3cc(OC)ccc23)C1=O`, the growth inhibition is -6.55% (inactive).

Turning to `CC(C)(C)c1ccccc1OC(=O)Nc1ccc(F)cc1`, the growth inhibition was -3.7% (inactive).

For `CC1(C)CC(OP(=O)(c2ccccc2)c2ccccc2)CC(C)(C)N1O`, the growth inhibition is 11.2% (inactive).

Turning to `O=C(NC1(C(=O)Oc2ccc([N+](=O)[O-])cc2)CCCC1)OCc1ccccc1`, the growth inhibition is 28.9% (inactive).

As to `N#CCCSc1nnc(N)s1`, the growth inhibition was -14.8% (inactive).

As to `CCCCCC(=O)c1ccc2[nH]c3c(C)cc([N+](=O)[O-])c(C)c3c2c1`, the growth inhibition was -10.3% (inactive).

As for `Cc1ccc(S(=O)(=O)OC2CCCC2OS(=O)(=O)c2ccc(C)cc2)cc1` (stereo not given), the growth inhibition is -9.85% (inactive).

`CCN(c1ccccc1)c1cc2c(cc1[N+](=O)[O-])no[n+]2[O-]`: the growth inhibition was 97.1% (active).

For the molecule `Nc1ccc2c(c1)CC1CC(=O)NN=C21` (stereo not given), the growth inhibition was -22.2% (inactive).

As for `Nc1ccc2ccccc2c1Cl`, the growth inhibition is -11.3% (inactive).

Take `N#CC(C#N)C1c2ccccc2Oc2ccccc21`: the growth inhibition is -14.3% (inactive).

Consider `Nc1nc(N)nc(-c2cc(Br)c(N)c(Br)c2)n1`, for which the growth inhibition was -8.25% (inactive).

Take `Cc1c(C(=O)O)c(-c2ccc([N+](=O)[O-])cc2)c(C=O)n1-c1ccccc1`: the growth inhibition was 22.9% (inactive).

With `O=C(O)c1cccc(F)c1C(=O)O`, the growth inhibition is 7.3% (inactive).

As for `CCOC(=O)N1Cc2cc3ccccc3nc2C1CC(=O)O` (stereo not given), the growth inhibition was -24.8% (inactive).

Turning to `C[N+](C)=c1ccc2nc3ccc(N)cc3sc-2c1`, the growth inhibition is -76.8% (inactive).

As to `CCCCCCCCCC1OC(C)C(C)O1` (stereo not given), the growth inhibition is 29.4% (inactive).

Regarding `N#CC(c1ccc(N)cc1)c1ccc(F)cc1` (stereo not given), the growth inhibition was 26.2% (inactive).

Turning to `CN(C)S(=O)(=O)c1cccc([N+](=O)[O-])c1`, the growth inhibition is 8.8% (inactive).

Consider `CCOC(=O)C(NC(=O)c1ccccc1)(C(=O)OCC)c1ccccn1`, for which the growth inhibition is 22.6% (inactive).

Turning to `CN(C)N=Nc1ccc(Cl)cc1C(=O)O`, the growth inhibition was 41% (inactive).

As for `Nc1ccc2[nH]c(=O)c(=O)[nH]c2c1`, the growth inhibition is 14.8% (inactive).

(Values after PubChem BioAssay (NCI).)
